# Screening results as filed in PubChem.
# An excerpt weighted towards active compounds, which were near 2.4% of everything screened.
# Pol iota inh – DNA polymerase iota (human) inhibition; 390,000 tested, 1% active; Pol iota fluorescent replication assay, 10 min; Potency, µM (series often up to 115 µM), actives largely listed as inhibitors; Q9UNA4
#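 Pol iota at 10 nM preincubated 15 min with compounds at room temperature; reaction started with fluorescent substrate, 50 nM final. Fluorescence read kinetically at 0 and 10 min; buffer-only wells as negative control.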
# POLK inh – blocks human DNA polymerase kappa activity | Q9UBT6 | purified Pol kappa, fluorescent DNA synthesis assay, 10 min | Potency, µM (doses to about 107 µM), actives largely listed as inhibitors | 400,000 tested, 0.53% active
#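 Readout: fluorescence, taken kinetically at 0 and 10 min. Conditions: 10 nM Pol kappa, 15 min RT compound preincubation, 50 nM substrate final. Controls: enzyme-free buffer wells.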
# Pol beta inh – inhibitors of human DNA polymerase beta; P06746; Pol beta primer extension/strand displacement, fluorescence kinetic; Potency, µM (series often up to 114 µM), most hits filed as inhibitors; 340,000 tested, 1.3% active; AID 485314
#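 Homogeneous kinetic assay of primer extension and strand displacement by 10 nM Pol beta, preincubated 15 min at room temperature with compound before 50 nM substrate (final) was added. Read at 0 and 10 min; four-parameter Hill fit.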
# Pol eta inh – blocks human DNA polymerase eta activity; Q9Y253; recombinant Pol eta, fluorescent DNA replication assay; Potency, µM (titrated, usually from 114 µM), usual class: inhibitors; 390,000 tested, 1.2% active
#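 Pol eta at 10 nM preincubated with compounds 15 min at room temperature; reaction started with fluorescent substrate (50 nM final) and read kinetically at 0 and 10 min.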
# WRN inhibitor – blocks human WRN helicase; Q14191; WRN helicase unwinding, fluorescent forked duplex, kinetic; Potency, µM (top dose mostly 114 µM), most hits filed as inhibitors; 360,000 tested, 0.46% active; note: nearly all actives have a fitted effect of over 55% in size
#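 Kinetic red-fluorescence monitoring (525/598 nm) tracks WRN helicase activity after 100 nM fluorophore-quencher forked duplex and 2 mM ATP are added to 20 nM enzyme pretreated 15 min at room temperature with compound.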
# FEN1 inh – inhibitors of human flap endonuclease 1. P39748. Recombinant FEN1 flap cleavage, fluorescence, 15 min. Potency, µM (series often up to 114 µM), most hits filed as inhibitors. 390,000 tested, 0.35% active. AID 588795; note: nearly all actives have a fitted effect of over 65% in size
# Target sequence (P39748 whole entry, looked up): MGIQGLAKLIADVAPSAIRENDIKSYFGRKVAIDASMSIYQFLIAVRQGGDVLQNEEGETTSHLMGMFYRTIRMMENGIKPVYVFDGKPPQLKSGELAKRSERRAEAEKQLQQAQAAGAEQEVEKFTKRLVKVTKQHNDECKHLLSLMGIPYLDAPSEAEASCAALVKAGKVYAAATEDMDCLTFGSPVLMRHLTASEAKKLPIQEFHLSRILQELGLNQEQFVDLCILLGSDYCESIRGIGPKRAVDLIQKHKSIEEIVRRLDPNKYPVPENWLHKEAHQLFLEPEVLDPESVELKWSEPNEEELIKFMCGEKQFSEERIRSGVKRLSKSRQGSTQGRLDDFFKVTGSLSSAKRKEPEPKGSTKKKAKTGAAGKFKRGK
#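 FEN1 at 10 nM preincubated with compounds 15 min at room temperature, then flap DNA substrate added at 50 nM final. Signal read at 0 and 15 min; concentration-response fitted with four-parameter Hill equation.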
# Hits are given with their value; n = inactive; u = inconclusive; x = no result shown; [ ] = remark or other dose. Calls come from the whole dose curve; as a rule, active = well fitted curve in the direction sought with a large enough effect; inconclusive = small, poorly fitted or top-dose-only effect, or another doubt; inactive = no such curve, though single readings can be large; an effect the other way counts as inactive or inconclusive.
SMILES,Pol iota inh,POLK inh,Pol beta inh,Pol eta inh,WRN inhibitor,FEN1 inh
CCN1CCN(Cc2c(O)ccc3c(C)c(-c4ccccc4)c(=O)oc23)CC1,n,n,n,n,x,n
CC1CCCCC12NC(=O)N(Cc1cc(=O)n3ccsc3n1)C2=O (stereo unspecified),79µM,n,u,n,n,n
CCn1cc(S(=O)(=O)c2ccccc2)c(=O)c2cc(F)c(N3CCN(c4ccccc4)CC3)cc21,n,n,n,n,x,n
O=Cc1cccn1-c1cccc([N+](=O)[O-])c1,n,n,u,n,n,n
CCc1ccc(S(=O)(=O)c2nnn3c2nc(NCCNC(C)=O)c2cc(Cl)ccc23)cc1,n,n,n,n,x,n
COc1ccc(C(=O)COC(=O)c2cc(C)no2)c(OC)c1,50µM,n,x,u,n,n
O=C(NCCc1ccccc1)c1nccc2ccccc12,n,n,x,n,n,n
COC(=O)c1ccc(NS(=O)(=O)c2ccc3[nH]c4c(c3c2)CCCC4)cc1,n,n,n,n,x,n
CCN(CCC#N)c1ccc(/C=C/c2ccnc3ccccc23)cc1,n,n,x,x,x,u
COc1cc(/C=C2/SC(=S)NC2=O)ccc1OS(=O)(=O)c1ccc(C)cc1,u,n,35.5µM,28.2µM,u,79.4µM
Cc1cc(-c2csc(NC(=O)c3ccc(=O)n(C)n3)n2)c(C)n1CC1CCCO1 (stereo unspecified),11µM,u,n,u,n,n
COc1cccc(/C=N/n2c(-c3n[nH]c4c3CCC4)n[nH]c2=S)c1O,n,n,n,n,n,n
CCOc1ccc(NC(=O)Cn2cnc3sc(C)c(S(=O)(=O)N4CCN(c5ccccc5OC)CC4)c3c2=O)cc1,n,n,n,n,x,n
Cc1ccc(C(C[N+](=O)[O-])Sc2ccc(N)cc2)cc1 (stereo unspecified),n,n,n,n,44.7µM,n
Nc1nccc(/C=C/c2c(F)cccc2Cl)n1,n,n,n,n,n,n
CCCCNC(=O)COC(=O)c1cc(C)nc2ccccc12,n,n,n,n,n,n
CN(C)/C=C/C(=O)c1ccc(-c2ccc(Cl)cc2Cl)o1,n,n,32µM,n,n,n
CC(=O)N(C)c1ccc(N=Cc2c(O)ccc3ccccc23)cc1,71µM,n,n,n,n,n
CC(C)(C)n1ncc2c(=O)n(Cc3cccc(F)c3)cnc21,n,n,x,x,x,n
O=C(Nc1ccccc1N1CCCCC1)c1cccc(Cl)c1,n,n,n,n,n,n
COc1ccc(CCn2c(=S)[nH]c3cc(C(=O)NCc4ccco4)ccc3c2=O)cc1OC,n,n,22.4µM,u,n,n
CCOCCOc1cc(NCc2ccccc2)c2ncn(C(C)C)c2c1,35µM,n,x,n,n[11.6 µM],u
COc1cc2cc(Oc3ccc4ccc(=O)oc4c3)c(=O)oc2cc1OC(C)=O,n,n,n,u,n,n
CCOc1cccc(C(=O)Nc2cc(C)c(O)c(-c3nc4ncccc4o3)c2)c1,n,n,n,n,x,n
CCn1c(SCC(=O)Nc2sc3c(c2C(N)=O)CCC(C)C3)nnc1-c1ccco1 (stereo unspecified),22µM,u,56µM,u,u,u
SMILES,Pol iota inh,POLK inh,Pol beta inh,Pol eta inh,WRN inhibitor,FEN1 inh
Cc1cc(C)n2nc3nc(N4CCCCC4)nc(-c4ccco4)c3c2n1,u,32µM,10µM,10µM,u,u
CC(=O)Nc1cccc(NC(=O)Cc2cccs2)c1,u,n,n,35µM,n[11.6 µM],n
COC(=O)/C=C/C(C)=C/C=C/C(C)=C/C=C/C=C(C)/C=C/C=C(C)/C=C/C(=O)O,x,31.6µM,x,x,x,x
Cn1ncc(C#N)c1/N=C/N1CCCC1,n,n,89.1µM,n,n,n
CCc1ccc(NC(=O)c2sc(-n3nc(C)c(CCC(C)C)c3C)nc2C)cc1,n,n,n,n,x,n
CC(C)=CCC/C(C)=C/CC/C(C)=C/CCC1(C)CCc2cc(O)ccc2O1 (stereo unspecified),n,n,x,x,x,n
COc1ccc(C2NC(=S)N3C(c4ccc(OC)cc4)NC(=S)N23)cc1 (stereo unspecified),u,n,n,n,89.1µM,n
COc1ccc(OC)c(NC(=O)CSC2=Nc3ccccc3C3=NC(CCC(=O)NCc4ccco4)C(=O)N23)c1 (stereo unspecified),n,n,n,n,x,n
O=C1/C(=C\c2ccc(O)c(O)c2)Oc2c1ccc(O[C@@H]1O[C@H](CO)[C@@H](O)[C@H](O)[C@H]1O)c2O,22.4µM,31.6µM,x,x,x,u
C[C@H](O)CO[C@H]1[C@H]2O[C@H]3[C@H](O)[C@@H](O)[C@@H](O[C@H]4[C@H](O)[C@@H](O)[C@@H](O[C@H]5[C@H](O)[C@@H](O)[C@@H](O[C@H]6[C@H](O)[C@@H](OC[C@H](C)O)[C@@H](O[C@H]7[C@H](O)[C@@H](OC[C@H](C)O)[C@@H](O[C@H]8[C@H](O)[C@@H](O)[C@@H](O[C@@H]([C@@H]1O)[C@@H](CO)O2)O[C@@H]8CO)O[C@@H]7CO)O[C@@H]6CO)O[C@@H]5CO)O[C@@H]4CO)O[C@@H]3CO,x,n[19.4 µM],x,x,x,x
COc1ccc(C(=O)COC(=O)/C=C/c2ccccc2)c(OC)c1,35µM,45µM,x,40µM,n[11.6 µM],n
O=C(NC(Cc1ccccc1)C(=O)O)/C(=C\c1ccco1)NC(=O)c1ccc(Br)cc1 (stereo unspecified),20µM,50µM,n,u,u,n
COc1cccc(C(=O)NCC(=O)OCc2cc(=O)n3nc(C)sc3n2)c1,n,n,n,n,x,n
Cc1ccc(SCCc2cc[n+](CC(=O)c3ccccc3)cc2)cc1,n,n,n,n,n,n
O=C1c2cc(O)cc(O)c2OC[C@@H]1c1ccc(O)c(O)c1,x,15µM,x,x,x,x
O=C(Nc1ccc(C2=NCCN2)cc1)c1ccc(C(=O)Nc2ccc(C3=NCCN3)cc2)c(Cl)c1,u,u,0.89µM,n,u,50µM
CCc1cccc(-n2c(=O)c3cccnc3n2CC(=O)Nc2ccc(OC)c(Cl)c2)c1,n,n,n,n,x,n
Cc1ccc(C)c(SCC(=O)Nc2ccc(S(=O)(=O)Nc3ncccn3)cc2)c1,u,n,u,50.1µM,n[11.6 µM],n
C/C(=N\NC(=O)c1cnccn1)c1ccc([N+](=O)[O-])cc1,n,n,n,n,n,n
CCCn1c(N)c(N(CCOC)C(=O)c2cc(-c3ccco3)nc3ccccc23)c(=O)[nH]c1=O,56.2µM,n,44.7µM,u,n,n
Cc1ccc(NC(=O)Cn2c(=O)n(Cc3ccco3)c(=O)c3sc4ccccc4c32)cc1C,n,n,u,n,x,n
COc1ccc(/C=C/c2ccnc3ccccc23)cc1,n,n,x,x,x,n
Cc1ccc(-n2nc(-c3ccco3)cc2C(=O)O)cc1,17.8µM,u,u,14.1µM,44.7µM,n
Cc1ccccc1-c1nn2c(=O)cc(CN3CCN(C(=O)c4ccccc4Br)CC3)nc2s1,n,n,n,n,x,n
Cc1ccc(C)n1-c1ccc(-c2ccn[nH]2)cc1,n,n,22µM,n,n,n
C=CCn1c(=O)[nH]c2cc(C(=O)N3CCN(c4cccc(Cl)c4)CC3)ccc2c1=O,89.1µM,n,n,u,n,n
